# PubChem BioAssay (Tox21)
# Values without a mark were called inactive. Records with an inconclusive call do not appear. Entries that show only a call come without a potency. The source made the active and inactive calls. Calls come from the whole dose curve; as a rule, active = well fitted curve in the direction sought with a large enough effect in the repeat runs; inconclusive = weak or mixed curves; inactive = no such curve, though single readings can be large; an effect the other way counts as inactive or inconclusive.
# Experiments:
# [1] = qHTS RealTime-Glo MT Cell Viability Assay in HepG2 cells - 40 hour (AID 1224870); note: nearly all actives have a fitted effect of over 50% in size
# Method in brief: (§1)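 HepG2 cells (600/well) mixed with RealTime-Glo MT reagent, settled 5 h at 37 C/5% CO2 before compound addition. Nonlytic NanoLuc luminescence from viable-cell prosubstrate reduction read repeatedly during 40 h treatment at 37 C.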
# [2] = A CellTox Green Cytotoxicity Assay to monitor cytotoxicity in HEK293 cells - 40 hour (AID 1224871); note: nearly all actives have a fitted effect of over 45% in size
# Method in brief: (§2)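 Cells (HEK293, 600/well) and dye reagent are dispensed together. After 5 h at 37 C, 23 nL compound is pinned in. Plates stay at 37 C for 40 h with fluorescence read at 0h, 8h, 16h, 24h, 32h and 40h.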
# [3] = qHTS RealTime-Glo MT Cell Viability Assay in HepG2 cells - 8 hour (AID 1224873); note: nearly all actives have a fitted effect of over 55% in size
# Method in brief: as §1
# [4] = qHTS RealTime-Glo MT Cell Viability Assay in HEK293 cells - 40 hour (AID 1224874); details: RealTime-Glo luminescence; max response: hits give low values; note: nearly all actives have a fitted effect of over 50% in size; note: potency is the fitted concentration of half-maximal effect
# Method in brief: (§3)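 Real-time viability in HEK293: signal arises when living cells convert a prosubstrate for NanoLuc in the medium, so luminescence tracks viable cell number. Compound (23 nL, DMSO) added 5 h post-seeding; kinetic reads at 0–40 h, 37 C.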
# [5] = A CellTox Green Cytotoxicity Assay to monitor cytotoxicity in HEK293 cells - 24 hour (AID 1224875); note: series mostly up to about 77 µM; nearly all actives have a fitted effect of over 45% in size
# Method in brief: as §2
# [6] = A CellTox Green Cytotoxicity Assay to monitor cytotoxicity in HepG2 cells - 16 hour (AID 1224876); note: nearly all actives have a fitted effect of over 45% in size
# Method in brief: (§4)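 Cells and non-lytic dye reagent are dispensed together (600 HepG2 cells/well) and incubated 5 h before DMSO compound transfer. Kinetic fluorescence is then recorded in the same wells during 40 h at 37 C.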
# [7] = qHTS RealTime-Glo MT Cell Viability Assay in HepG2 cells - 32 hour (AID 1224877); note: nearly all actives have a fitted effect of over 55% in size
# Method in brief: (§5)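 HepG2 suspension premixed with RealTime-Glo reagents is plated at 600 cells per well and left 5 h at 37 C/5% CO2. Compounds in DMSO then go in, and bioluminescence reflecting viable cell number is recorded over 40 h.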
# [8] = A CellTox Green Cytotoxicity Assay to monitor cytotoxicity in HepG2 cells - 24 hour (AID 1224878); note: nearly all actives have a fitted effect of over 45% in size
# Method in brief: as §4
# [9] = A CellTox Green Cytotoxicity Assay to monitor cytotoxicity in HepG2 cells - 40 hour (AID 1224879); note: nearly all actives have a fitted effect of over 40% in size
# Method in brief: as §4
# [10] = A CellTox Green Cytotoxicity Assay to monitor cytotoxicity in HEK293 cells - 32 hour (AID 1224881); note: nearly all actives have a fitted effect of over 40% in size
# Method in brief: as §2
# [11] = A CellTox Green Cytotoxicity Assay to monitor cytotoxicity in HepG2 cells - 0 hour (AID 1224882); note: nearly all actives have a fitted effect of over 35% in size
# Method in brief: as §4
# [12] = A CellTox Green Cytotoxicity Assay to monitor cytotoxicity in HepG2 cells - 32 hour (AID 1224883); note: nearly all actives have a fitted effect of over 50% in size
# Method in brief: as §4
# [13] = A CellTox Green Cytotoxicity Assay to monitor cytotoxicity in HEK293 cells - 8 hour (AID 1224884); note: nearly all actives have a fitted effect of over 35% in size
# Method in brief: as §2
# [14] = qHTS RealTime-Glo MT Cell Viability Assay in HepG2 cells - 16 hour (AID 1224885); note: nearly all actives have a fitted effect of over 50% in size
# Method in brief: as §5
# [15] = qHTS RealTime-Glo MT Cell Viability Assay in HEK293 cells - 24 hour (AID 1224886)
# Method in brief: (§6)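 Reads taken at 0, 8, 16, 24, 32 and 40 h from the same wells. HEK293 cells (600/well) carried RealTime-Glo reagents from seeding, with compound added after a 5 h settle at 37 C.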
# [16] = qHTS RealTime-Glo MT Cell Viability Assay in HEK293 cells - 8 hour (AID 1224887); note: nearly all actives have a fitted effect of over 50% in size; note: potency is the fitted concentration of half-maximal effect
# Method in brief: as §3
# [17] = A CellTox Green Cytotoxicity Assay to monitor cytotoxicity in HEK293 cells - 16 hour (AID 1224888); note: nearly all actives have a fitted effect of over 35% in size
# Method in brief: as §2
# [18] = qHTS RealTime-Glo MT Cell Viability Assay in HepG2 cells - 0 hour (AID 1224889); note: nearly all actives have a fitted effect of over 50% in size
# Method in brief: as §5
# [19] = qHTS RealTime-Glo MT Cell Viability Assay in HEK293 cells - 0 hour (AID 1224880)
# Method in brief: as §3
# [20] = qHTS RealTime-Glo MT Cell Viability Assay in HEK293 cells - 16 hour (AID 1224872)
# Method in brief: as §6
structure (smiles),measurement,setting,value
COC(=O)c1cc(Cl)ccc1[N+](=O)[O-],Potency,[1],inactive
same,Potency,[2],inactive
same,outcome,[3],inactive
same,max response,[4],-14.8%
same,Potency,[5],inactive
same,Potency,[6],inactive
same,Potency,[7],inactive
same,Potency,[8],inactive
same,Potency,[9],inactive
same,Potency,[10],inactive
same,Potency,[11],inactive
same,Potency,[12],inactive
same,Potency,[13],inactive
same,outcome,[14],inactive
same,Potency,[15],inactive
same,Potency,[16],inactive
same,Potency,[17],inactive
same,Potency,[18],inactive
COc1ccc(/C=C/c2cc(OC)cc(=O)o2)cc1,Potency,[1],inactive
same,Potency,[2],inactive
same,outcome,[3],inactive
same,Potency,[4],8.92 µM (active)
same,Potency,[5],inactive
same,Potency,[6],inactive
same,Potency,[7],inactive
same,Potency,[8],inactive
same,Potency,[9],inactive
same,Potency,[19],inactive
same,Potency,[10],inactive
same,Potency,[11],inactive
same,Potency,[12],inactive
same,Potency,[13],inactive
same,outcome,[14],inactive
same,Potency,[16],inactive
same,Potency,[17],inactive
C/C(=C\C(C)CC(C)CC(C)C)C1CC(=O)OC1=O (stereo unspecified),Potency,[1],inactive
same,Potency,[2],inactive
same,outcome,[3],inactive
same,max response,[4],-12%
same,Potency,[5],inactive
same,Potency,[6],inactive
same,Potency,[7],inactive
same,Potency,[8],inactive
same,Potency,[9],inactive
same,Potency,[19],inactive
same,Potency,[10],inactive
same,Potency,[11],inactive
same,Potency,[12],inactive
same,outcome,[14],inactive
same,Potency,[15],inactive
same,Potency,[16],inactive
same,Potency,[17],inactive
same,Potency,[18],inactive
Clc1cccc(C(c2ccc3nc[nH]c3c2)n2ccnc2)c1 (stereo unspecified),Potency,[1],inactive
same,Potency,[2],inactive
same,outcome,[3],inactive
same,max response,[4],-17.1%
same,Potency,[5],inactive
same,Potency,[6],inactive
same,Potency,[7],inactive
same,Potency,[8],inactive
same,Potency,[9],inactive
same,Potency,[19],inactive
same,Potency,[10],inactive
same,Potency,[11],inactive
same,Potency,[13],inactive
same,outcome,[14],inactive
same,Potency,[16],3.38 µM (active)
same,Potency,[18],inactive
Cc1cc(C)c(C)c(O)c1,Potency,[1],inactive
same,Potency,[2],inactive
same,outcome,[3],inactive
same,max response,[4],0.904%
same,Potency,[5],inactive
same,Potency,[6],inactive
same,Potency,[7],inactive
same,Potency,[8],inactive
same,Potency,[9],inactive
same,Potency,[19],inactive
same,Potency,[10],inactive
same,Potency,[11],inactive
same,Potency,[13],inactive
same,outcome,[14],inactive
same,Potency,[15],inactive
same,Potency,[16],inactive
same,Potency,[17],inactive
same,Potency,[18],inactive
O=C(OCCCCCOC(=O)c1ccccc1)c1ccccc1,Potency,[1],inactive
same,Potency,[2],inactive
same,outcome,[3],inactive
same,Potency,[5],inactive
same,Potency,[6],inactive
same,Potency,[7],inactive
same,Potency,[8],inactive
same,Potency,[9],inactive
same,Potency,[19],inactive
same,Potency,[10],inactive
same,Potency,[11],inactive
same,Potency,[12],inactive
same,Potency,[13],inactive
same,outcome,[14],inactive
same,Potency,[18],inactive
OCCCO,Potency,[1],inactive
same,Potency,[2],inactive
same,outcome,[3],inactive
same,max response,[4],16.2%
same,Potency,[5],inactive
same,Potency,[6],inactive
same,Potency,[7],inactive
same,Potency,[8],inactive
same,Potency,[9],inactive
same,Potency,[19],inactive
same,Potency,[10],inactive
same,Potency,[11],inactive
same,outcome,[14],inactive
same,Potency,[15],inactive
same,Potency,[16],inactive
same,Potency,[17],inactive
same,Potency,[18],inactive
C[C@H](N)C(=O)N[C@@H](C)C(=O)NC1[C@H]2CN(c3nc4c(cc3F)c(=O)c(C(=O)O)cn4-c3ccc(F)cc3F)C[C@@H]12 (stereo partly specified),Potency,[1],inactive
same,Potency,[2],inactive
same,outcome,[3],inactive
same,max response,[4],0.749%
same,Potency,[5],inactive
same,Potency,[6],inactive
same,Potency,[7],inactive
same,Potency,[8],inactive
same,Potency,[9],inactive
same,Potency,[19],inactive
same,Potency,[10],inactive
same,Potency,[11],inactive
same,Potency,[13],inactive
same,outcome,[14],inactive
same,Potency,[16],inactive
same,Potency,[17],inactive
same,Potency,[18],inactive
O=C(O)c1cccc(C(=O)O)c1C(=O)O,Potency,[1],inactive
same,Potency,[20],inactive
same,outcome,[3],inactive
same,max response,[4],-17%
same,Potency,[5],inactive
same,Potency,[6],inactive
same,Potency,[7],inactive
same,Potency,[8],inactive
same,Potency,[9],inactive
same,Potency,[19],inactive
same,Potency,[10],inactive
same,Potency,[11],inactive
same,Potency,[12],inactive
same,Potency,[13],inactive
same,outcome,[14],inactive
same,Potency,[15],inactive
same,Potency,[16],inactive
same,Potency,[17],inactive
same,Potency,[18],inactive
S=c1[nH][nH]c(=S)s1,Potency,[1],inactive
same,Potency,[2],inactive
same,outcome,[3],inactive
same,Potency,[5],inactive
same,Potency,[6],inactive
same,Potency,[7],inactive
same,Potency,[8],inactive
same,Potency,[9],inactive
same,Potency,[19],inactive
same,Potency,[10],inactive
same,Potency,[11],inactive
same,Potency,[12],inactive
same,Potency,[13],inactive
same,outcome,[14],inactive
same,Potency,[16],inactive
same,Potency,[18],inactive
COC(=O)C(C)(C)C,Potency,[1],inactive
same,Potency,[2],inactive
same,outcome,[3],inactive
same,max response,[4],-22.6%
same,Potency,[5],inactive
same,Potency,[6],inactive
same,Potency,[7],inactive
same,Potency,[8],inactive
same,Potency,[9],inactive
same,Potency,[10],inactive
same,Potency,[11],inactive
same,Potency,[12],inactive
same,Potency,[13],inactive
same,outcome,[14],inactive
same,Potency,[16],inactive
same,Potency,[17],inactive
same,Potency,[18],inactive
Nc1ccc(-c2ccc(F)cc2)cc1,Potency,[1],inactive
same,Potency,[2],inactive
same,outcome,[3],inactive
same,max response,[4],-22.4%
same,Potency,[5],inactive
same,Potency,[6],inactive
same,Potency,[7],inactive
same,Potency,[8],inactive
same,Potency,[9],inactive
same,Potency,[19],inactive
same,Potency,[10],inactive
same,Potency,[11],inactive
same,Potency,[12],inactive
same,outcome,[14],inactive
same,Potency,[15],inactive
same,Potency,[18],inactive
Clc1ccccc1-c1nc(-c2ccncc2)no1,Potency,[1],inactive
same,Potency,[2],inactive
same,outcome,[3],inactive
same,Potency,[5],inactive
same,Potency,[6],inactive
same,Potency,[7],inactive
same,Potency,[8],inactive
same,Potency,[19],inactive
same,Potency,[10],inactive
same,Potency,[11],inactive
same,Potency,[12],inactive
same,Potency,[13],inactive
same,outcome,[14],inactive
same,Potency,[16],inactive
same,Potency,[17],inactive
same,Potency,[18],inactive
c1ccc(CCNc2nc(-c3ccccc3)cs2)cc1,Potency,[20],inactive
same,outcome,[3],inactive
same,max response,[4],-22.9%
same,Potency,[7],inactive
same,Potency,[9],inactive
same,Potency,[13],inactive
same,outcome,[14],inactive
same,Potency,[15],inactive
same,Potency,[18],inactive
CCOc1ccc(NC(C)=O)cc1N,Potency,[20],inactive
same,outcome,[3],inactive
same,max response,[4],3.81%
same,Potency,[5],inactive
same,Potency,[6],inactive
same,Potency,[7],inactive
same,Potency,[8],inactive
same,Potency,[9],inactive
same,Potency,[19],inactive
same,Potency,[10],inactive
same,Potency,[11],inactive
same,Potency,[12],inactive
same,Potency,[13],inactive
same,outcome,[14],inactive
same,Potency,[16],inactive
same,Potency,[17],inactive
same,Potency,[18],inactive
